Screening data: PubChem, Johns Hopkins Ion Channel Center
KCNQ2 block = inhibitors of rat KCNQ2 potassium channel; O88943; CHO-K1 KCNQ2, FluxOR thallium flux, 20 min; active compounds read low; B-score at 10 µM; 1.1% of 310,000 active; AID 2156;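 active means fluorescence ratio B-score at most minus 3 library SDs, with starting brightness B-score within 2 library SDs, cut at about -5.5 in these data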
KCNQ2 enhance = enhances the rat KCNQ2 potassium channel; CHO-K1 KCNQ2, FluxOR thallium flux fluorescence; active compounds read high; B-score at 10 µM; 0.54% of 310,000 active; AID 2239;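 active means fluorescence ratio B-score at least 3 SD of library B-scores, with initial fluorescence B-score within 3 of them, cut at about 5.3 in these data; same plate scores as AID 2156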;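 further: B-score of peak minus minimum over baseline fluorescence ratio after K+ and Tl+ stimulus; positive B-score means potentiation of KCNQ2 with more thallium influx and brighter signal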
KCNQ2 inh conf = confirmation of rat KCNQ2 potassium channel inhibitors; KCNQ2-expressing cells, thallium flux, inhibition; active compounds read low; shares compounds with KCNQ2 block; AID 493025; 57% of 1,000 active; activity change, negative = inhibition, % at 10 µM;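 further: 0% = vehicle wells and values are ratio percent relative to vehicle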
KCNQ1 spec = KCNQ2 inhibitor that also affects human KCNQ1 channel; activity change, negative = inhibition, % at 10 µM; shares compounds with KCNQ2 block; 15% of 1,000 active; KCNQ1-expressing cells, FluxOR thallium flux fluorescence; active compounds read low;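 active means activity change at least 3 SD of negative controls below their mean in both duplicate wells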;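 further: CHO cells stably transfected with KCNQ1 and depolarized by potassium stimulus; peak minus minimum fluorescence over baseline after thallium addition; 0% = vehicle negative control and -100% = blank without thallium stimulus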
Target sequence (P51787 whole entry, looked up): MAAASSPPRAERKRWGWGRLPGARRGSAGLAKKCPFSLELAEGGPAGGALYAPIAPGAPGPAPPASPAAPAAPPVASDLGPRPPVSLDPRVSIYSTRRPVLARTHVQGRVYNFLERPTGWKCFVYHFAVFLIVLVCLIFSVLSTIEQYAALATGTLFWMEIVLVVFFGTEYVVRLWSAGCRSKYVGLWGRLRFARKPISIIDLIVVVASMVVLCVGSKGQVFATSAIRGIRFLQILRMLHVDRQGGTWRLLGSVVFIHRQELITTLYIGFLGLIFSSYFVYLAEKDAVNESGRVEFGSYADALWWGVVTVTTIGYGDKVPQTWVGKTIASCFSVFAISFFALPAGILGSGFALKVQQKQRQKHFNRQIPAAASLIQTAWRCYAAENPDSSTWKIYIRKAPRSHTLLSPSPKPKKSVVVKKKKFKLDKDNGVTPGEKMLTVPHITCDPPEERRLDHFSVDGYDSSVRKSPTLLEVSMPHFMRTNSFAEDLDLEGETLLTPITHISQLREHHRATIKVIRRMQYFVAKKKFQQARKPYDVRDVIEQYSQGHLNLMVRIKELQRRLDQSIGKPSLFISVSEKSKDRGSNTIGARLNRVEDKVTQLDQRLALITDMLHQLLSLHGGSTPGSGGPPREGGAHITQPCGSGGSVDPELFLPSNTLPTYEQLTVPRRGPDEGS
CHO Tl ctr = activity in parental CHO cells lacking KCNQ2 | shares compounds with KCNQ2 block | activity change, % at 10 µM | 14% of 1,000 active | thallium flux counter-screen; active compounds read low;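 further: 0% = vehicle negative controls with stimulus buffer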
KCNQ2 patch conf = blocks rat KCNQ2 current in automated patch clamp; calls only at 10 µM; AID 588531; 49% of 550 active; KCNQ2-expressing cells; shares compounds with KCNQ2 block
Kir21 confirm = confirmation of mouse Kir2.1 potassium channel inhibitors | shares compounds with KCNQ2 enhance | Kir2.1-expressing cells, FluxOR thallium flux fluorescence; active compounds read low | Tl flux remaining, % of negative control (active compounds read low), % at 10 µM | 41% of 2,300 active;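 active means Primary-screen hit whose thallium flux fell at least 3 control SD below untreated wells in both duplicates, with normal baseline fluorescence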;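 further: 0% = blank wells without stimulus and 100% = stimulated no-compound controls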
HEK293 ctr = counter-screen for Kir2.1 inhibitors: effect in parental HEK293 cells | shares compounds with KCNQ2 enhance | FluxOR thallium flux fluorescence; 0% = unstimulated blank wells | FluxOR signal as % of negative control (100 = no effect), % at 10 µM | 19% of 2,300 active | AID 2105;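 active means dye signal at least 3 control SD above or below untreated wells in both duplicates, raw fluorescence within 3, either direction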;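 further: percent is based on the flux ratio of peak minus minimum fluorescence over baseline F0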
* hit, by the source's call; i = inactive; . = no result shown; + = active, no number. Shown are actives, neighbours in structure and some others; about 1.6% of the full set was active somewhere. Unless noted, how the calls were made is not given here.

SMILES	KCNQ2 block	KCNQ2 enhance	KCNQ2 inh conf	KCNQ1 spec	CHO Tl ctr	Kir21 confirm	HEK293 ctr	others
COc1ccccc1N1CCN(C(=O)c2ccc3c(=O)n(Cc4ccc5c(c4)OCO5)c(=O)[nH]c3c2)CC1	i	1.1	.	.	.	.	.
CC(=O)N(c1ccccc1C)C1CCCC1	i	0.01	.	.	.	.	.
Nc1ccccc1SSc1ccccc1N	i	.	.	.	.	.	.
COc1ccc(CNCCc2ccc(Cl)cc2)cc1OCc1ccccc1	-12.7*	-12.7	i	i	i	13.5%*	i
COC(=O)c1ccc2c(c1)C(C)(C)C(/C=C/c1ccc(OC)c(OC)c1OC)=[N+]2C	-15.8*	-15.8	-70.0%*	-66.5%*	-60.5%*	31.0%*	i	KCNQ2 patch conf=i
OC(CNCc1ccccc1F)(c1ccc(F)cc1)c1ccc(F)cc1	i	.	.	.	.	.	.
O=C(NC(=S)NNC(=O)c1ccccc1O)c1ccccc1	i	.	.	.	.	.	.
CCc1nnc(SCC(=O)Nc2ccc(F)cc2)o1	i	1.13	.	.	.	.	.
N=c1n(Cc2ccccc2)c2ccccc2n1Cc1ccccc1	i	0.8	.	.	.	.	.
Cc1ccc(C(C)C)c(OCC(=O)NCC(c2cccs2)N2CCOCC2)c1 (configuration not stated)	-8.42*	-8.42	-38.5%*	i	i	77.5%*	i	KCNQ2 patch conf=i
Cc1cc2c(cc1S(=O)(=O)NCCc1ccccc1)NC(=O)CO2	i	1.77	.	.	.	.	.
CCC1(c2ccccc2)NC(=O)N(CC(=O)Nc2ccc(S(=O)(=O)NC3=NCCCCC3)cc2)C1=O (configuration not stated)	i	1.46	.	.	.	.	.
O=C(CC(c1ccco1)S(=O)(=O)c1ccccc1)c1ccccc1 (configuration not stated)	i	.	.	.	.	.	.
CN(Cc1ccccc1O)CC1CCCN(CCc2ccc(Cl)cc2)C1 (configuration not stated)	-8.98*	-8.98	i	i	i	23.0%*	i
Cc1oc2c(cc(NS(=O)(=O)c3ccc(F)cc3)c3ccccc32)c1C(=O)O	i	.	.	.	.	.	.
Cc1ccc(C(=O)N/C(=C\c2ccc(-c3ccc(Br)cc3)o2)C(=O)NCCCN(C)C)cc1	-8.21*	-8.21	-31.0%*	i	i	i	i	KCNQ2 patch conf=i
NC(=O)CC(NC(=O)c1cccc(Br)c1)c1ccc(NCCN2CCOCC2)c([N+](=O)[O-])c1 (configuration not stated)	i	0.03	.	.	.	.	.
CCOc1ccccc1CN1CCNC(=O)C1CC(=O)NCc1nccn1CC (configuration not stated)	i	0.53	.	.	.	.	.
CCc1nc2ccccc2c(C(=O)Nc2cccc(C)c2)c1C	i	.	.	.	.	.	.
O=C(/C=C/c1cc(Br)ccc1O)c1ccco1	-7.68*	-7.68	-35.5%*	-41.0%*	-29.0%*	73.0%*	i	KCNQ2 patch conf=i
COc1ccccc1OCCn1c(=O)oc2ccc(C)cc21	i	0.01	.	.	.	.	.
COc1ccc(-c2n(CC(=O)OC3CC(C)CCC3C(C)C)c3ccccc3[n+]2C)cc1 (configuration not stated)	-10.7*	-10.7	-33.5%*	i	i	i	i	KCNQ2 patch conf=+
O=C(COc1ccc(Cl)cc1Cl)NC(=O)N1CCCCC1	i	.	.	.	.	.	.
COc1ccc(S(=O)(=O)Nc2cc(Cl)ccc2OC)cc1	i	.	.	.	.	.	.
Cc1cc2ncn(-c3ncnc4sc5c(c34)CCCC5)c2cc1C	i	.	.	.	.	.	.
CCN1CCCC1CNC(=O)c1cc2cc(F)ccc2[nH]1 (configuration not stated)	i	0.09	.	.	.	.	.
CCCCCCCNC(=O)C1(CC2CC(c3cccc(Br)c3)=NO2)CCNCC1 (configuration not stated)	-8.63*	-8.63	-41.5%*	-43.0%*	-45.0%*	37.0%*	i	KCNQ2 patch conf=+
COc1cc(CNCCc2ccccc2)cc(Cl)c1OCc1ccccc1	-7.22*	-7.22	i	i	i	31.0%*	i
